This passage reports growth inhibition results from PubChem BioAssay (NCI).

The panel holds about 79,000 compounds, 15% with a hit somewhere; the sample as a whole holds those more often. Values without a mark were called inactive. The source made the active and inactive calls. Rule as the data show it: active = growth inhibition above about 70%; inactive = the rest.

This test in a line: NCI Yeast Anticancer Drug Screen. Data for the bub3 strain (AID 167). The note with it: S. cerevisiae bub3 mutant strain, at 50.0 µM, active compounds read high. The method, boiled down:
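In this screen, a yeast mutant lacking normal mitotic checkpoint function is challenged with compound. Relative growth versus vehicle gives the inhibition value.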
As to `BrCCCCCBr`, the growth inhibition is -5.45%.
The result for `O=[N+]([O-])c1ccc2c(c1)C(O)c1ccccc1-2` (stereo not drawn) reads 26.2%; that for `CC(O)C(C)C(N)C(=O)O` (stereo not drawn), -0.3%; that for `Cc1cccc(NC(=S)N(CCC#N)C2CCCCC2)c1`, 18.6%.
The result for `CNC(=O)OCc1c(COC(=O)NC)c2n(c1C)CCS2(=O)=O` reads 0.35%; that for `Cc1ccc2[nH]c(C)c(C(=O)c3ccncc3)c2c1`, -10.7%.
The result for `Brc1ccc2c(c1)C1(c3cc(Br)ccc3-2)c2cc(Br)ccc2-c2ccc(Br)cc21` reads 5.25%.
`COc1ccc2c(CC(=O)O)cc(=O)oc2c1`: the growth inhibition was 8.95%.
As to `O=c1cc(NCc2cccc([N+](=O)[O-])c2)[nH]c(=O)[nH]1`, the growth inhibition is -5.5%.
The figure for `CCCCCCCCCCCCOC1C(COCCN2CCCCC2)OC2OC(C)(C)OC21` (stereo not drawn) is 88% (active); for `CN(N=O)C(=O)NC(C=O)C(O)C(O)C(O)CO` (stereo not drawn) it is 0.4%.
The figure for `Cc1ccc2c(c1)SCc1c-2[nH]c2ccccc12` is 91.8% (active); for `N#C/C(=C\c1cccc(Cl)c1)C(=O)c1ccccc1` it is 0.2%; for `COC(=O)C1(Cc2ccc3c(c2)CCC3)Cc2ccccc2C1=O` (stereo not drawn) it is 49.5%.
The figure for `CC(C)C(=O)CC1(O)C(=O)Nc2ccc([N+](=O)[O-])cc21` (stereo not drawn) is 4.15%; for `CC(=O)OC1/C=C(/C)CCC2OC2(C)CC2OC(=O)C3(CC3)C12` (stereo not drawn) it is 1%; for `CCCCCCCCCCCC(=O)Nc1ccc(N(C)C(C)=O)cc1` it is 7.2%.
`CN(Cc1ccc(Cl)cc1)C(=O)Nc1ccccc1Cl`: the growth inhibition was 40.2%.
